Laboratory results taken from PubChem BioAssay AID743088 (The Scripps Research Institute Molecular Screening Center, 2013).
Values without a mark were called inactive.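 The calls were made as follows: active = binding inhibited by at least 50%, or stimulated by at least 50%, shown as inhibition of -50% or lower; inactive = the rest.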

System: Potassium Channel KATP
Experiment: radioligand displacement at 30 receptors – biochemical, Panlabs HitProfilingScreen, selectivity assay for AVPR1a antagonist project, profiling panel (AID 743088)
Details: 30 targets, at 10 µM, active compounds read high

Question: For `O=C(C1CCN(c2ccc(Cl)cn2)CC1)N(CC1CC1)c1ccc(Cl)cc1`, which inhibition of binding is on record?
Answer: Its inhibition of binding is 19%.
